Experimental data from PubChem BioAssay AID1159580 (chemical genetic matrix, 2015).
Hit rate of the full screen: of about 5,500 compounds, about 2,000 (36%) were called active. Another 18% or so got no clear call; they are omitted. Cut-off read from the data, not from the text of the source: active = normalized growth mostly below about 0.91 (no sharp cut-off); inconclusive = no clear call, values can overlap the other calls; inactive = mostly above about 0.92. This is one part of the list.

Test: chemical genetic growth profiling, strain panel (AID 1159580);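 note: tested at 20 µM; growth read once vehicle control cultures reached saturation at 30 °C; 1 = growth at the plate median or of vehicle wells; lower values mean less growth of the strain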
Conditions: S. cerevisiae deletion strains, growth OD

Measured: normalized growth

CN1CCN(C(=O)OC2c3nccnc3C(=O)N2c2ccc(Cl)cn2)CC1 (centres undefined)
inactive: locus YAL021C, strain ccr4, active compounds read low 1 | locus YAL026C, strain drs2, active compounds read low 0.993 | locus YAL030W, strain snc1, active compounds read low 0.997 | locus YBL061C, strain skt5, active compounds read low 0.99 | locus YBR009C, strain hhf1, active compounds read low 1.01 | locus YBR023C, strain chs3, active compounds read low 0.991 | locus YBR171W, strain sec66, active compounds read low 0.997 | locus YBR231C, strain swc5, active compounds read low 0.979 | locus YBR279W, strain paf1, active compounds read low 1.01 | locus YCL011C, strain gbp2, active compounds read low 1 | locus YCL016C, strain dcc1, active compounds read low 0.994 | locus YCL069W, strain vba3, active compounds read low 1 | locus YCR088W, strain abp1, active compounds read low 0.996 | locus YDL005C, strain med2, active compounds read low 0.99 | locus YDL040C, strain nat1, active compounds read low 0.981 | locus YDR001C, strain nth1, active compounds read low 0.992 | locus YDR069C, strain doa4, active compounds read low 0.991 | locus YDR137W, strain rgp1, active compounds read low 0.998 | locus YDR159W, strain sac3, active compounds read low 1.01 | locus YDR195W, strain ref2 0.959 | locus YDR297W, strain sur2, active compounds read low 0.979 | locus YDR334W, strain swr1, active compounds read low 0.983 | locus YDR335W, strain msn5, active compounds read low 1 | locus YDR392W, strain spt3, active compounds read low 1.02 | locus YEL003W, strain gim4, active compounds read low 1 | locus YEL037C, strain rad23, active compounds read low 0.994 | locus YEL061C, strain CIN8 (second series), active compounds read low 0.993 | locus YER015W, strain faa2, active compounds read low 0.99 | locus YER016W, strain bim1, active compounds read low 1.01 | locus YER111C, strain swi4, active compounds read low 1 | locus YER155C, strain BEM2 (second series), active compounds read low 0.999 | locus YFR010W, strain ubp6, active compounds read low 0.987 | locus YGL167C, strain pmr1, active compounds read low 0.986 | locus YGL173C, strain kem1, active compounds read low 0.976 | locus YGL227W, strain vid30, active compounds read low 0.976 | locus YGL240W, strain doc1, active compounds read low 1 | locus YGL253W, strain hxk2, active compounds read low 0.994 | locus YHR013C, strain ard1, active compounds read low 0.98 | locus YHR027C, strain rpn1, active compounds read low 1 | locus YHR030C, strain SLT2, active compounds read low 1.02 | locus YHR079C, strain IRE1, active compounds read low 1.01 | locus YHR142W, strain chs7, active compounds read low 1.01 | locus YJL092W, strain hpr5, active compounds read low 0.984 | locus YJL095W, strain BCK1 (second series), active compounds read low 0.97 | locus YJL095W, strain BCK1, active compounds read low 1.01 | locus YJL115W, strain asf1, active compounds read low 0.995 | locus YJL129C, strain trk1, active compounds read low 0.956 | locus YJL154C, strain vps35, active compounds read low 0.993 | locus YJL164C, strain tpk1, active compounds read low 1.01 | locus YJL166W, strain qcr8, active compounds read low 0.998 | locus YJL187C, strain SWE1, active compounds read low 0.994 | locus YJR066W, strain TOR1, active compounds read low 0.935 | locus YKL160W, strain elf1, active compounds read low 0.984 | locus YKR026C, strain gcn3, active compounds read low 0.988 | locus YKR091W, strain srl3, active compounds read low 0.995 | locus YLL001W, strain dnm1, active compounds read low 0.971 | locus YLL026W, active compounds read low 1 | locus YLL041C, strain sdh2, active compounds read low 1.01 | locus YLR027C, strain aat2, active compounds read low 1 | locus YLR113W, strain HOG1, active compounds read low 1 | locus YLR221C, strain rsa3, active compounds read low 0.987 | locus YLR258W, strain gsy2, active compounds read low 1.01 | locus YLR262C, strain YPT6 (second series), active compounds read low 1 | locus YLR320W, strain mms22, active compounds read low 1.01 | locus YLR342W, strain FKS1, active compounds read low 0.995 | locus YLR357W, strain rsc2, active compounds read low 0.978 | locus YLR370C, strain arc18, active compounds read low 0.998 | locus YLR384C, strain iki3, active compounds read low 0.994 | locus YML120C, strain ndi1, active compounds read low 0.985 | locus YMR058W, strain fet3, active compounds read low 1 | locus YMR125W, strain sto1, active compounds read low 0.946 | locus YMR129W, active compounds read low 1 | locus YMR205C, strain PFK2, active compounds read low 0.99 | locus YMR231W, strain pep5, active compounds read low 0.99 | locus YNL071W, strain lat1, active compounds read low 1 | locus YNL183C, strain NPR1, active compounds read low 0.957 | locus YNL209W, strain ssb2, active compounds read low 1.01 | locus YNL248C, strain rpa49, active compounds read low 0.989 | locus YNL322C, strain KRE1 (second series), active compounds read low 0.976 | locus YNR049C, strain mso1, active compounds read low 1 | locus YOR001W, strain rrp6, active compounds read low 0.973 | locus YOR070C, strain gyp1, active compounds read low 0.998 | locus YOR080W, strain dia2, active compounds read low 0.987 | locus YOR083W, strain WHI5, active compounds read low 0.983 | locus YOR106W, strain vam3, active compounds read low 0.98 | locus YOR231W, strain MKK1, active compounds read low 1.01 | locus YOR265W, strain rbl2, active compounds read low 0.993 | locus YOR270C, strain vph1, active compounds read low 0.967 | locus YOR290C, strain snf2, active compounds read low 1.01 | locus YPL051W, strain arl3, active compounds read low 0.988 | locus YPL078C, strain atp4, active compounds read low 0.979 | locus YPL106C, strain sse1, active compounds read low 1.05 | locus YPL240C, strain hsp82, active compounds read low 1 | locus YPL256C, strain CLN2, active compounds read low 1.01
